Screening data (PubChem)
FLuc counter – firefly luciferase modulation, counter-screen for miR-21 project; P08659; purified FLuc, Km substrates, luminescence inhibition; Potency, µM (series often up to 57.5 µM), for inactives: at the top dose activity change, negative = inhibition, usual class: inhibitors; 360,000 tested, 6.9% active; AID 588342;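 also: plate controls were vehicle for no effect and reference inhibitor for full effect; nearly all actives have a fitted effect of over 55% in size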
Target sequence (P08659 whole entry, looked up): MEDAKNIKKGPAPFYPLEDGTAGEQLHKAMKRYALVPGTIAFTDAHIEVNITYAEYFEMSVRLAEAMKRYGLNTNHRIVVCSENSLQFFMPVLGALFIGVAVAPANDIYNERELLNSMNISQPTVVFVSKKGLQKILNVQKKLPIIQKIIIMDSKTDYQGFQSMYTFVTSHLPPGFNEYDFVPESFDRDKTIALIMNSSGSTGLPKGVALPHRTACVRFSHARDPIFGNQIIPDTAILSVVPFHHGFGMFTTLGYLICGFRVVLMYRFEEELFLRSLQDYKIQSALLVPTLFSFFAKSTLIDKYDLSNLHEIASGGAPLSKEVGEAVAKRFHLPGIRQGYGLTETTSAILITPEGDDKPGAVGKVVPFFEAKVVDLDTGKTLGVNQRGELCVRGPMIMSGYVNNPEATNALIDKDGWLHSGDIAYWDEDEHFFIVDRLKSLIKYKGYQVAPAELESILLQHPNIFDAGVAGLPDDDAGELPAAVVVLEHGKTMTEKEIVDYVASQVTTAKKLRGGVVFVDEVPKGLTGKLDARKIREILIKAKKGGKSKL
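Purified P. pyralis luciferase, 10 nM final, with Km-level 10 uM D-luciferin and 10 uM ATP in 50 mM Tris acetate pH 7.5, 10 mM Mg acetate, 0.01% Tween-20, 0.05% BSA; 6-point qHTS titration about 60 µM downward; luminescence read.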
ELG1 genotox – inducers of genotoxicity in HEK293T ELG1-luciferase cells; HEK293T ELG1-luciferase reporter, luminescence, 16 h; AID 504466; Potency, µM (series often up to 46 µM), inactives show at the top dose activity change, positive = activation, actives largely listed as activators; 330,000 tested, 1.3% active; also: % of control where 0% means no effect; nearly all actives have a fitted effect of over 60% in size
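ELG1-luciferase HEK293T cells, 2,000/well; compound pinned in; 16 hr, 37 °C, 5% CO2; ONE-Glo, 30 min RT; luminescence on CCD imager.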
Rab9 promoter act – Rab9 promoter activation; Huh7 Rab9 promoter-luciferase reporter, luminescence, 24 h; Potency, µM (titrated, usually from 9.22 µM), for inactives: at the top dose activation, negative = inhibition, usual class: activators; 320,000 tested, 2.8% active; also: % of control where 0% means no effect; nearly all actives have a fitted effect of over 60% in size
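Huh7 reporter line, Rab9 promoter upstream of luciferase. Compound exposure 24 h at 37 °C in reduced-serum medium with 10% FBS. Read-out: luminescence.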
NPC1 promoter act – NPC1 promoter activation; Huh7 NPC1 promoter luciferase reporter, 24 h; Potency, µM (titrated, usually from 9.22 µM), for inactives: top-dose activation, actives largely listed as activators; 320,000 tested, 2.4% active; also: % of control where 0% means no effect; nearly all actives have a fitted effect of over 60% in size
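Quantitative HTS used a cell-based reporter: Huh7 cells stably bearing the NPC1 promoter upstream of luciferase were treated with compounds for 24 h, and promoter activation was read as luminescence.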
SMN2 splice up – enhancers of SMN2 splice variant expression; Potency, µM (top dose mostly 46.1 µM), for the others: at the highest dose activity change, positive = activation, usual class: activators; AID 1458; 210,000 tested, 2.8% active; HEK293 SMN2-luciferase splicing reporter, luminescence, 30-36 h; also: % of control where 0% means no effect; nearly all actives have a fitted effect of over 55% in size
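HEK293 cells carry an SMN2 minigene-luciferase reporter in which exon 7 inclusion puts luciferase in frame. Cells were seeded at 2000 cells/well, attached for 10-12 hours, then exposed to compounds for 30-36 hours at 37C before ONE-Glo luminescence.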
The depositor's hits bear a star; ? = inconclusive; · = no result given; [ ] = remark or other dose. Compounds with a hit are over-represented: about 7.4% of the library has one in this group of screens. Calls follow the shape of the dose curve; as a rule, active = well fitted curve in the direction sought with a large enough effect; inconclusive = small, poorly fitted or top-dose-only effect, or another doubt; inactive = no such curve, though single readings can be large; an effect the other way counts as inactive or inconclusive. Potency is read from the fitted curve at half-maximal effect.

SMILES | FLuc counter | ELG1 genotox | Rab9 promoter act | NPC1 promoter act | SMN2 splice up
COc1cccc(C(=O)Nc2sc(C(C)C)cc2C(N)=O)c1OC | 21µM* | -4% | -2% | -3% | ·
CCN(CC)C(=O)c1sc(NC(=O)c2cccc([N+](=O)[O-])c2)c(C#N)c1C | 24µM* | -9% | 2% | 1% | -95%
c1ccc(Sc2cnc3ccccc3n2)cc1 | 21µM* | · | · | · | 11%
COC(=O)C1=C(CSc2nncn2C)NC(=O)NC1c1cc(C)ccc1C (configuration not stated) | 0% | -2% | -5% | -4% | 17%
CCOc1ccc(NC(=O)Nc2ccc3c(c2)CCC3)cc1 | -2% | 14% | 16% | 25% | ·
COc1ccc2oc(C(=O)NC(C)(C)C)c(C)c2c1 | 15µM* | ? | 4µM* | ? | 13µM*
COc1cccc(-c2noc(-c3ccc4c(c3)OCO4)n2)c1 | 0.54µM* | 1.8µM* | 0.56µM* | 2.5µM* | ·
Cc1ccccc1-c1noc(-c2cc(-c3ccc(F)cc3)n[nH]2)n1 | 6% | · | · | · | ·
CCOc1ccc(S(=O)(=O)NCCc2csc3nc(-c4cccc(C)c4)nn23)cc1 | 2% | · | · | · | ·
Nc1ccc(NC(=O)c2cccs2)cc1 | -17% | 9% | 23% | 9% | ·
COc1ccc(-c2nc3ccc([N+](=O)[O-])cc3[nH]2)cc1 | 1.5µM* | ? | 1.1µM* | 1.6µM* | 1µM*
O=C(CSc1nc(=O)n(Cc2ccccn2)c2c1CCC2)Nc1ccc(F)cc1F | 3% | 0% | -8% | -2% | ·
CCSc1nnc(-c2ccc(OC)cc2)o1 | 7.6µM* | 7.1µM* | 2.8µM* | 2.8µM* | 11µM*
COc1ccc(/C=C/C(=O)Nc2ccccc2C(=O)NCC(c2ccc(OC)cc2)N(C)C)cc1 (configuration not stated) | 11µM* | 6% | 21% | 17% | ·
O=C(Nc1ccc2snnc2c1)Nc1cccc2ccccc12 | 21µM* | -1% | 4% | -4% | -8%
CCCCNc1c(-c2ccc(-c3ccc(C(C)=O)cc3)c(OC)c2)nc2cnccn12 | -14% | -30% | -7% | 0% | ·
Cc1noc(NS(=O)(=O)c2ccc(N/C=C\C(=O)c3cccc4ccccc34)cc2)c1C | 13µM* | 10% | 11% | 2% | -15%
C/C(=N\NC(=O)c1ccccc1[N+](=O)[O-])c1c(O)cc(C)oc1=O | -1% | 0% | -9% | 1% | -24%
CCC1CN(C(=O)Nc2cc(C)cc(C)c2)c2ccccc2O1 (configuration not stated) | -16% | · | · | · | ·
CCOC(=O)c1ccc(NC(=O)C(=O)NCc2ccccn2)cc1 | -12% | 3% | -2% | 4% | -3%
COc1ccc(C)c2sc(N3CCN(C(=O)c4ccco4)CC3)nc12 | -12% | · | · | · | ·
COc1ccc(/C=C/C2=CC(C)(C)NC(=S)N2)cc1OC | -18% | 2% | -5% | 8% | -12%
O=C(COc1ccc(Cl)cc1Cl)NC(=O)NC1CCCC1 | 9.5µM* | ? | ? | ? | ·
CCCCC#Cc1ccc2c(c1)COc1c3ccccc3nn1-2 | 2.7µM* | ? | 7.1µM* | 0.35µM* | ·
O=C(Nc1ncc(Cc2ccccc2)s1)c1cccs1 | 1.1µM* | ? | 0.5µM* | 1.3µM* | 4.5µM*
SMILES | FLuc counter | ELG1 genotox | Rab9 promoter act | NPC1 promoter act | SMN2 splice up
COc1ccc(C2=Nn3c(nnc3-c3ccc(OC)cc3)SC2)cc1 | -9% | ? | -17% | -30% | ?
Cc1ccn2cc(-c3cccc(NC(=O)C(C)C)c3)nc2c1 | 6µM* | ? | ? | 25% | 14µM*
C=C(C)Cn1c(SCC(=O)Nc2ccccc2C)nc2sc3c(c2c1=O)CCCC3 | -13% | · | · | · | -9%
Cc1cc(Br)cc2c(C(=O)NCC3CCCO3)cc(-c3ccccc3)nc12 (configuration not stated) | 1.3µM* | ? | 17% | 12% | ·
CC(C)C(=O)Nc1ccccc1C(=O)OCC(=O)c1ccc2c(c1)OCCO2 | 1.3µM* | 0% | 2.8µM* | ? | -18%
Cc1cccc(C(=O)Nc2cccc(OCc3cc(=O)n4ccccc4n3)c2)c1 | 4% | · | · | · | ·
CC1CCCN(C(=O)CSc2nnc(-c3cccs3)o2)C1 (configuration not stated) | 21µM* | ? | 3.5µM* | 2.5µM* | ·
COc1cccc(CNC(=O)Cn2ccc3cc(S(=O)(=O)N4CCCCCC4)ccc32)c1OC | 1% | -10% | 4% | -6% | ·
CC(=O)c1ccc(S(=O)(=O)N2CCN(C(=O)CSc3ccc(F)cc3)CC2)cc1 | 3% | -9% | -2% | -7% | ·
COC(=O)CNC(=O)c1cccc(Cl)c1 | -2% | 0% | -2% | -3% | 8%
CCOc1ccc(NC(=NCc2ccc3c(c2)OCO3)SC2CC(=O)N(c3ccc(OCC)cc3)C2=O)cc1 (configuration not stated) | -9% | ? | ? | ? | 22µM*
C=CCOc1ccc(CNc2nccs2)cc1 | 13µM* | 14% | 25% | 2% | ?
O=C(CCn1cnc2ccccc21)N/N=C/c1ccc(O)cc1 | ? | 1% | -5% | 0% | -13%
CCOc1cc(N2CCOCC2)c(OCC)cc1NS(=O)(=O)c1cc(NC(C)=O)ccc1OC | 6% | 4% | -1% | -2% | ·
CC(C)(C)C(=O)[C@H]1[C@H](c2ccccc2)[C@@]2(N=C(c3ccccc3)OC2=O)C2c3ccccc3C=NN21 (some centres not stated) | 15µM* | 3% | -1% | 0% | 13%
Nc1c(C(=O)c2ccccc2)sc2nsc(SCCN3CCOCC3)c12 | 21µM* | 9% | ? | ? | ·
COc1ccc(C=NNC(=O)c2ccccc2OCc2ccc(F)cc2)c(OC)c1 | · | 1% | · | · | ·
CCCCCCCCCCCCCCC/C=C/[C@@H](O)[C@H](NC(=O)CCCCCCCCCCCCC)OC (tested in a mixture with another compound) | · | · | · | · | -8%
CC(=O)Nc1ccccc1OCC(=O)c1cc(C)n(Cc2cccs2)c1C | ? | 10µM* | -22% | -17% | -109%
Cn1cnnc1SCc1ccc(C(=O)N/N=C/c2cccs2)cc1 | 17µM* | 11% | -23% | 2% | ?
O=C(Nc1ccc2c(c1)CCC2)Nc1ccc(F)cc1F | ? | ? | 0.79µM* | 1.3µM* | ·
O=C(c1cc2cc3ccc(Cl)cc3nc2o1)N1CCCCCC1 | 2.7µM* | ? | 3.5µM* | 2.5µM* | ·
CCCCN(CC)C(=O)c1cc2c(=O)n3cccc(C)c3nc2n1C | -2% | · | · | · | ·
CC(C)Oc1ccc2c(=O)cc(-c3ccccc3)oc2c1 | · | · | · | · | 6.3µM*
CC(c1ccco1)N(C(=O)c1ccccc1NS(=O)(=O)c1ccc(Cl)cc1)c1ccccn1 (configuration not stated) | -1% | -1% | 1% | 3% | 2%
COc1ccc(C(=O)COC(=O)CCNS(=O)(=O)c2ccccc2)cc1Br | -1% | 8% | -5% | -3% | ·
COc1cc(/C=C(\C#N)c2nc3ccccc3n2C)cc(OC)c1OC | 19µM* | · | · | · | -11%
Clc1ccc(CSc2ccc(-c3cccs3)nn2)cc1 | 0% | · | · | · | ·
